# Measurements taken from PubChem BioAssay.
# Values joined by “and” are separate entries in the source; they are usually repeats but may differ in a detail not shown here. Equal values may be shown once. For part of these data: Measured potencies and affinities stand elsewhere. Active and inactive are the calls of the source.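 How the source made its calls, unless noted: active means thallium flux through the channel raised or lowered by more than 3 SD from vehicle-only wells, actives on both sides; inactive means the rest.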
# Key:
# [1] = polyglutamine-triggered caspase-3 activation inhibitors, cell-based (AID 1583); conditions: polyglutamine-induced caspase-3 activation, cell assay; stronger effect = higher value;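 tested at 10 µM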
# [2] = suppressors of polyQ aggregation in yeast, 75Q-TubU reporter (AID 1593); conditions: Yeast 75Q polyglutamine aggregation reporter
# [3] = rescue of polyQ-huntingtin neuronal dysfunction in worms, whole organism, C. elegans mechanosensory neurons, N-terminal huntingtin (AID 1599); conditions: touch response, stronger effect = higher value
# [4] = inhibitors of mitochondrial cytochrome c release, biochemical, purified mitochondria (AID 1603); conditions: stronger effect = lower value;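 further: mouse liver mitochondria challenged with calcium chloride; signal normalized to the plate average as 100%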
# [5] = inhibitors of polyQ protein aggregation (AID 1604); conditions: polyglutamine-induced protein aggregation inhibition assay; stronger effect = higher value; tested at 2.5 µM
# [6] = enhancers of glutamate uptake in motor neurons, MN-1 cell line (AID 1612); conditions: MN-1 motor neuron cells, stronger effect = higher value;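 further: tested at 1 µM final; 0% = mean of DMSO vehicle wells on each plate; positive means more glutamate uptake than control and negative means less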
# [7] = suppressors of polyglutamine aggregation in yeast, 75Q-TubH (AID 1616); conditions: S. cerevisiae 75Q-TubH polyglutamine aggregation suppression; stronger effect = higher value
# [8] = hESC survival regulators, cell-based (AID 493140; call rule not given here;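 further: cells exposed to compounds for four days before counting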); conditions: human embryonic stem cell survival screen; stronger effect = higher value
# [9] = tested on: Hepatitis C virus NS3 helicase; experiment: HCV NS3 helicase inhibitors, primary screen, biochemical, fluorescence polarization, LOPAC1280 library (AID 687035; in the data active means inhibition above about 37%); conditions: Purified HCV NS3 helicase, Cy5-dT15 ssDNA binding fluorescence polarization; stronger effect = higher value; concentration not given here
# [10] = Cy5 fluorescence interference with SSB-bound oligo, artefact control for HCV NS3 helicase inhibitor project, biochemical, NIH Clinical Collection, E. coli SSB (AID 743268; call rule not given here)
# [11] = modulation of C. elegans fzo-1 (AID 1259413; call rule not given here;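 further: fzo-1 mutant C. elegans worms in liquid wells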); conditions: C. elegans fzo-1 modulator screen, mean read-out; stronger effect = higher value
# [12] = viability rescue of complex I mutant cybrids, primary screen, cell-based, galactose medium, ATP luminescence (AID 1645843;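 active means z-score of at least 1.8 in each of two replicates, scored against plate mean and spread of sample wells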;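 further: positive z means more ATP and so rescue of galactose-driven cybrid death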); conditions: complex I mutant cybrid cells, 72 h, stronger effect = higher value
# F380Y/beta1 = experiment: modulators of BK channel variants, profiling panel, selectivity assay, cell-based, U2OS BacMam, thallium flux, beta subunits (AID 1259406); conditions: at 30 µM;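 further: initial slope of Thallos dye fluorescence rise after thallium is added; log ratio against the mean of 0.3% DMSO vehicle wells on the same plate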
# F380Y/beta4 = experiment: as above; conditions: at 30 µM
# R275C = experiment: as above; conditions: at 30 µM
# R275C/beta1 = experiment: as above; conditions: at 30 µM
# R275C/beta2Delta = experiment: as above; conditions: at 30 µM
# R275C/beta4 = experiment: as above; conditions: at 30 µM
# R275C/Slo1WT/beta2 = experiment: as above; conditions: at 30 µM
SMILES,inhibition [1] [%],score [2],rescue above control [3],cytochrome c release ratio [4],inhibition of aggregation [5] [%],glutamate uptake change [6] [%],aggregation suppression score [7],survival [8],inhibition [9],fluorescence ratio [10],mean signal [11],z-score [12],log fold change Tl+ flux (F380Y/beta1),log fold change Tl+ flux (F380Y/beta4),log fold change Tl+ flux (R275C),log fold change Tl+ flux (R275C/beta1),log fold change Tl+ flux (R275C/beta2Delta),log fold change Tl+ flux (R275C/beta4),log fold change Tl+ flux (R275C/Slo1WT/beta2)
CCN(CC)CCOC(=O)c1ccc(N)cc1,9.09,1.48,-15,1.16,23.9,22.4,1.46,15.7 (inactive),0% (inactive),1.06 (inactive),231 (inactive),0.17 (inactive) and -0.015 (inactive),-0.0732 (inactive),0.0148 (inactive),-0.00878 (inactive),-0.0214 (inactive),0.0278 (inactive),-0.0586 (inactive),-0.013 (inactive)
CC(N=C(NC#N)Nc1ccncc1)C(C)(C)C (stereo not drawn),–,–,–,–,–,–,–,59.8 (inactive),-5% (inactive),0.97 (inactive),282 (inactive),0.04 (inactive) and -0.155 (inactive) and 0.65 (inactive),0.0184 (inactive),0.00227 (inactive),0.000868 (inactive),0.00651 (inactive),-0.00406 (inactive),-0.0193 (inactive),-0.0219 (inactive)
NS(=O)(=O)c1cc(C2(O)NC(=O)c3ccccc32)ccc1Cl (stereo not drawn),2.88,1.55,-4.25,0.9,77,-2.06,1.49,4.42 (inactive),–,0.81 (inactive),251 (inactive),0.15 (inactive),-0.0295 (inactive),-0.0276 (inactive),-0.0359 (inactive),-0.0254 (inactive),-0.0423 (inactive),-0.0855 (inactive),0.0191 (inactive)
CC(C)NCC(O)c1cc(O)cc(O)c1 (stereo not drawn),11.6,1.21,-1.18,0.62,83.9,-18.3,1.15,10.4 (inactive),-4% (inactive),1.05 (inactive),261 (inactive),0.07 (inactive) and 1.61 (inactive),0.0393 (inactive),-0.0531 (inactive),0.0473 (inactive),-0.038 (inactive),0.0259 (inactive),0.0475 (inactive),0.0212 (inactive)
Cc1nc2ccccn2c(=O)c1CCN1CCC(C(=O)c2ccc(F)cc2)CC1,–,–,–,–,–,–,–,8.08 (inactive),-3% (inactive),0.95 (inactive),234 (inactive),-1.02 (inactive) and -0.645 (inactive),0.0396 (inactive),0.0319 (inactive),-0.025 (inactive),-0.0266 (inactive),-0.0363 (inactive),-0.0285 (inactive),0.00703 (inactive)
CN(C)CCC=C1c2ccccc2CCc2ccccc21,5.08,0.94,17.6,1.57,70.5,-1.53,0.931,7.08 (inactive),-5% (inactive),0.94 (inactive),243 (inactive),-0.73 (inactive) and -1.31 (inactive),0.103 (inactive),0.189 (active),0.07 (inactive),0.106 (inactive),0.128 (active),0.135 (active),0.00351 (inactive)
CC(CN1c2ccccc2Sc2ccccc21)N(C)C (stereo not drawn),-21.1,1.87,27.9,0.77,66.7,9.05,1.37,1.42 (inactive),-2% (inactive),0.91 (inactive),245 (inactive),-1.14 (inactive) and -0.84 (inactive) and -0.715 (inactive),0.16 (active),0.26 (active),-0.00748 (inactive),0.305 (active),0.176 (active),0.0949 (inactive),-0.0568 (inactive)
C[C@H](CS)C(=O)N1CCC[C@H]1C(=O)O,11.5,1.09,-12.7,0.82,37.2,-3.95,1.08,–,0% (inactive),–,261 (inactive),0.49 (inactive) and 0.465 (inactive) and -0.54 (inactive),-0.0696 (inactive),0.0146 (inactive),0.0445 (inactive),-0.0207 (inactive),0.0269 (inactive),-0.00777 (inactive),0.0231 (inactive)
Nc1ccc(S(=O)(=O)c2ccc(N)cc2)cc1,2.36,0.97,9.67,0.87,66.2,-16.9,1.25,11.6 (inactive),–,0.97 (inactive),228 (inactive),-0.16 (inactive),-0.00845 (inactive),0.0288 (inactive),-0.00888 (inactive),-0.0191 (inactive),0.0154 (inactive),-0.0181 (inactive),-0.0232 (inactive)
